# ± gives the standard deviation. The full ranking holds about 6,600 sequences; the median of “pre-steady-state target cleavage rate” is about 0.07, and the highest 2% start at about 0.72. The list comes from a sample in which the highest values are over-represented; it also holds similar and randomly drawn sequences.
# Test system: MIWI (PIWIL1) piRISC loaded with Kctd7 piRNA (30 nt)
# Experiment: pre-steady-state target cleavage rate (min^-1); MIWI and MILI are mouse PIWI proteins and EfPiwi is from a freshwater sponge; tags in brackets are library labels; higher = faster piRNA-guided slicing of the target
# Settings: guide: Kctd7 piRNA 5'p-UGUUAAUCUCUCAGAGAAGGUGACAGUGAU; auxiliary factor: 500 nM mouse GTSF1
# Method in brief: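 Cleave-'n-Seq: 1 nM active affinity-purified piRISC with one synthetic guide and 0.1 nM transcribed, DNA-blocked target RNA library were mixed, with or without 500 nM GTSF1 partner protein, in HEPES–potassium acetate buffer at 33 °C for 0–8 or 0–960 min. Uncleaved targets were sequenced and normalised to depth and to weakly complementary targets, three trials were pooled, and k3 was capped at 0.0001 min^-1. The pre-steady-state cleavage rate was fitted […].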
row,Sequence,pre-steady-state target cleavage rate
1,UAGUGAGUGACCUUCUCAGAGAGAUUAACA,0.226 ± 0.026
2,AUCACUGAGACCUUCUCUGAGAGAUAUUGA,0.0157 ± 0.0047
3,UUGUCUGUCACCUUCUCUGAGAGAUUAACA,0.691 ± 0.031
4,UCCACUGUCACCUUCUCUGAGAGAUUAACA,0.68 ± 0.028
5,UAGAGUGACACCUUCUCUGAGAGAUUAACA,0.55 ± 0.023
6,UAGUCUGUCACAUUCUCUGAGAGAUUAACA,0.607 ± 0.03
7,AUCACUGUCACCAUCUCUGAGAGAUUAACA,0.795 ± 0.048
8,UAGACUGUCACGUUCUCUGAGAGAUUAACA,0.671 ± 0.042
9,AUCAGCUGUCACCUUCUCUGAGAGAUUAACA,0.792 ± 0.043
10,UAGUGAGUCACCUACUCUGAGAGAUUAAGA,0.13 ± 0.021
11,UAGUCUGUCACCUUCUCUGACAGAUUUACA,0.0113 ± 0.0036
12,UAGUGAGUCACCUUCUGUGAGAGAUUUUGA,0.012 ± 0.0055
13,UAGUCUGUCACCUUCUCUGAGAGAUUAACA [g2:g26:cont:t1A],0.631 ± 0.026
14,UAGUCUGUCACCAUCUCUGAGAGAUAAACA,0.246 ± 0.025
15,UUCACAGUCACCAUCUCUGAGAGAUUAACA,0.747 ± 0.039
16,UAGUCUGUCACCUUCUCUGAGACAUAAACA,0.0237 ± 0.0074
17,AAUCACUGUCACCUUCUCUGAGAGAUUAACA,0.81 ± 0.043
18,UAGUGACUCACCUUCUCUCAGAGAUAAACA,0.0156 ± 0.0032
19,UUCACCGUCACCUUCUCUGAGAGAUUAACA,0.698 ± 0.03
20,UAGUGACUCACCUUCUCUGAGUGAUAAACA,0.0392 ± 0.007
21,UAGAGUGUCACCUACUCUGAGAGAUUAACA,0.765 ± 0.042
22,UUCACUGUCACCUUCUCUGAGAGAAUUAACA,0.641 ± 0.098

row,Sequence,pre-steady-state target cleavage rate
1,UAGACUGUCACCUUCUCUCUCUCUAAUUGA [g13:g27:cont:t1A],< 0.0001
2,UACCCUGUCACCUUCUCUGAGAGAUUAACA,0.638 ± 0.034
3,UACACUCUCACCUUCUCUGAGAGAUUAACA,0.444 ± 0.031
4,UAGGCUGUCACCUUCUCUGAGAGAUUAACA,0.803 ± 0.045
5,UUCACUGUCACCUAGUCUGAGAGAUUUUGA,0.111 ± 0.03
6,AUCUCUGUCACCAUCUCUGAGAGAUUAACA,0.633 ± 0.03
7,UUCACUGUCUACCUUCUCUGAGAGAUUAACA,0.208 ± 0.022
8,AUCACUGUCAACCUUCUCUGAGAGAUUAACA,0.269 ± 0.021
9,AUCAUCUGUCACCUUCUCUGAGAGAUUAACA,0.74 ± 0.035
10,UACACUGUCACCUUCACUGAGACAUUAACA,0.19 ± 0.025
11,UAGUCUGUCACCUUCUCUGAGAGAAAUACA,0.0823 ± 0.015
12,UACACUGUCACCUUCUCUGAGAGAUUAACU [g2:g28:cont:t1U],0.494 ± 0.059
13,UAGACUGUCACCUACUCUGAGAGAUUAACA,0.666 ± 0.049
14,AUCACUGUACCUUCUCUGAGAGAUUAACA,0.769 ± 0.051
15,UAGACUGUCACCUCUCUCUGAGAGAUUAACA,0.409 ± 0.044
16,AGCACUGUCACCUUCUCUGAGAGAUUAACA,0.765 ± 0.044
17,UACACUGUCGACCUUCUCUGAGAGAUUAACA,0.229 ± 0.026
18,AUCACAGUCACGUUCUCUGAGAGAUUAACA,0.737 ± 0.026
19,UAGACUUUCACCUUCUCUGAGAGAUUAACA,0.612 ± 0.033
20,AUCACUGAGACCUUCUCUGAGAGAUUAAGA,0.17 ± 0.033
21,AUCACUGUCACCUUCUUCUGAGAGAUUAACA,0.212 ± 0.046
22,AUCACUGUUCACCUUCUCUGAGAGAUUAACA,0.79 ± 0.046

row,Sequence,pre-steady-state target cleavage rate
1,UAGUGUGACACCUUCUCUGAGAGAUUAUGA,0.0202 ± 0.0074
2,AUCGCUGUCACCUUCUCUGAGAGAUUAACA,0.825 ± 0.042
3,AUCUGUGUCACCUUCUCUGAGAGAUUAACA,0.417 ± 0.025
4,UAGACUGUCACCUUCUCUGAGAGAUUAACCA,0.648 ± 0.054
5,UAGUGCGUCACCUUCUCUGAGAGAUUAACA,0.623 ± 0.04
6,UACACUGUCUGCUUCUCUGAGAGAUUAACA,0.708 ± 0.043
7,UUCACUGUCACCUUCUCUGAAGAGAUUAACA,0.019 ± 0.0081
8,UAGUGACAGUCCUUCCUCUGAGAGAUUAACA,0.27 ± 0.027
9,UAGUGACAGUGGUUUCUGAGAGAUUAACA,< 0.0001
10,UACACUGUCACCUCUCUGAGAGAUUAACA,0.5 ± 0.035
11,UAGUGACUCUCCUUCUCUGAGAGUUUAACA,0.035 ± 0.007
12,UACACUGUCACCUUCUCUGAGAGAUUAACC [g2:g28:cont:t1C],0.391 ± 0.034
13,UAGUGACUCACCUUCUCUGAGAGAUUAACC [g2:g23:cont:t1C],0.303 ± 0.032
14,AUCGACUGUCACCUUCUCUGAGAGAUUAACA,0.821 ± 0.059
15,UACUCUGUCACCUUCUCUGAGAGAUUAACA,0.663 ± 0.03
16,UAGUCUGUCUCCUUCUGUGAGAGAUUAACA,0.536 ± 0.028
17,UAGACUGUCAGCUUCUCUGAGAGAUUAUCA,0.171 ± 0.024
18,UAGACUGUCACCUGCUCUGAGAGAUUAACA,0.77 ± 0.043
19,UAGUGACUCACCAAGUCUGAGAGAUAUUGA,< 0.0001
20,UAGACUGUCACCAUCUCUGAGAGAUUAACA,0.741 ± 0.052
21,UUCACUGUCACCUUCUCUGAGGGAUUAACA,0.51 ± 0.024
22,UAGUGACAGUGCAUUCUCUGAGAGAUUAACA,0.0141 ± 0.0028

row,Sequence,pre-steady-state target cleavage rate
1,AUCACUGUCACGUUCUCUCAGAGAUUAACA,0.0868 ± 0.0082
2,UAGUGACACACCAUCUCUGAGAGAAUAACA,0.0218 ± 0.0057
3,UAGACUGUCACCUUCUCUGAGAGAUAAUCA,0.0918 ± 0.018
4,UACACAGUCACCUUCUCUGAGAGAUUAACA,0.589 ± 0.038
5,AUGACUGUCACCUACUCUGAGAGAUUAACA,0.736 ± 0.042
6,UAGACAGUCACCAUCUCUGAGAGAUUAACA,0.68 ± 0.042
7,UAGUGACACAGCUUCUCUGAGAGUUUAACA,0.0412 ± 0.0084
8,UAGUCUGUCACCAUCUCUGAGAGAUUAUGA,0.021 ± 0.0082
9,UUCACUGAUCACCUUCUCUGAGAGAUUAACA,0.653 ± 0.052
10,UAGUGAGUCACCUUCUGUCAGAGAUUAACA,0.00937 ± 0.0041
11,AUCACUGUCACCUUCUCUGAGAGAUUAACU [g2:g30:cont:t1U],0.526 ± 0.057
12,UUCACUGUCACCAUCUCUGAGAGAUUAAGA,0.134 ± 0.025
13,AUCACGUGUCACCUUCUCUGAGAGAUUAACA,0.63 ± 0.03
14,AUCACUGUCACCUUCUCUCUGAGAUUAACA,0.0402 ± 0.0095
15,UUCGCUGUCACCUUCUCUGAGAGAUUAACA,0.626 ± 0.04
16,UACACUGUCACCAUUCUCUGAGAGAUUAACA,0.674 ± 0.035
17,AACACAGUCACCUUCUCUGAGAGAUUAACA,0.736 ± 0.032
18,UACACUGUCACCUUCUCUGAGAGAUUAACG [g2:g28:cont:t1G],0.566 ± 0.047
19,UUCACUGUCACCGUUCUCUGAGAGAUUAACA,0.729 ± 0.032
20,AUGUCUGUCACCUUCUCUGAGAGAUUAACA,0.604 ± 0.024

# — the supplement of paper PMC10338343
